Holding throughout (experiment): PBM; 200 nM protein, PBS
Details in all cases: dsDNA, one strand shown

Experiment [1] has as its target NKX2-5 (Homo sapiens, UniProt P52952 125-210, R139K).
Experiment [2] addresses T1, NKX2-4 (Homo sapiens, UniProt Q9H2Z4 175-261, P217L).
T1 sequence: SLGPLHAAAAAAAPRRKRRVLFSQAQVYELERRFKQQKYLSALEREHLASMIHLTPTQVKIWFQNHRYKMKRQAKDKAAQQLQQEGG

Experiment [3] concerns the target T2, NKX2-4 (Homo sapiens, UniProt Q9H2Z4 175-261, T231S).
T2 sequence: T1 sequence with L43P, T57S

Experiment [4] concerns the target T3, NKX2-4 (Homo sapiens, UniProt Q9H2Z4 175-261).
T3 sequence: T1 sequence with L43P

In experiment [5] the target is T4, NKX2-6 (Homo sapiens, UniProt A6NCS4 118-204, R150C).
T4 sequence: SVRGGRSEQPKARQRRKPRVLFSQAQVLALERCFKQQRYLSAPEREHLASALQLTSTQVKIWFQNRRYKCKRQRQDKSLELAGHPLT

In experiment [6] the target is T5, NKX2-6 (Homo sapiens, UniProt A6NCS4 118-204).
T5 sequence: T4 sequence with C33R

Experiment [7] has as its target T6, NKX2-4 (Homo sapiens, UniProt Q9H2Z4 175-261, R246Q).
T6 sequence: T1 sequence with L43P, R72Q

Experiment [8] addresses T7, NKX2-6 (Homo sapiens, UniProt A6NCS4 118-204, F151L).
T7 sequence: T4 sequence with C33R, F34L

Experiment [9] addresses NKX3-2 (Homo sapiens, UniProt P78367 192-278, P234S).
Experiment [10] has as its target NKX2-5 (Homo sapiens, UniProt P52952 125-210).
Experiment [11] addresses NKX3-2 (Homo sapiens, UniProt P78367 192-278).

Where a chain is given by its changes, count along the chain named.

Sequence of NKX3-2 (Homo sapiens, UniProt P78367 192-278, P234S) (P78367 192-278 P234S): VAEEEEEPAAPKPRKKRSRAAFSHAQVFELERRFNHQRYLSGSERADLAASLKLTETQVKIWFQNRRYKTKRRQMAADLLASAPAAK
Sequence of NKX2-5 (Homo sapiens, UniProt P52952 125-210, R139K) (P52952 125-210 R139K): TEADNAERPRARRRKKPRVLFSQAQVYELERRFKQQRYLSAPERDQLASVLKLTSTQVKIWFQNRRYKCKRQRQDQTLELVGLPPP
Sequence of NKX3-2 (Homo sapiens, UniProt P78367 192-278) (P78367 192-278): as the sequence (P78367 192-278 P234S) above, with S43P counted along it
Sequence of NKX2-5 (Homo sapiens, UniProt P52952 125-210) (P52952 125-210): as the sequence (P52952 125-210 R139K) above, with K15R counted along it

With ACTTAAGT, the binding signal was 12.8 upbm affinity estimate (log intensity, higher = more binding, comparable within an allelic series) in [1]; 12.5 upbm affinity estimate (log intensity, higher = more binding, comparable within an allelic series) in [2]; 12.9 upbm affinity estimate (log intensity, higher = more binding, comparable within an allelic series) in experiment [3]; 12.4 upbm affinity estimate (log intensity, higher = more binding, comparable within an allelic series) in experiment [4]; 11.8 upbm affinity estimate (log intensity, higher = more binding, comparable within an allelic series) in [5]; 13.7 upbm affinity estimate (log intensity, higher = more binding, comparable within an allelic series) in [6]. The binding signal in experiment [7] is 13 upbm affinity estimate (log intensity, higher = more binding, comparable within an allelic series); in experiment [8], 11.2 upbm affinity estimate (log intensity, higher = more binding, comparable within an allelic series); in [9] it was 12.6 upbm affinity estimate (log intensity, higher = more binding, comparable within an allelic series); in experiment [10], 12.9 upbm affinity estimate (log intensity, higher = more binding, comparable within an allelic series); in experiment [11], 12.7 upbm affinity estimate (log intensity, higher = more binding, comparable within an allelic series).

For AAGTACCT, the binding signal in [1] was 12.6 upbm affinity estimate (log intensity, higher = more binding, comparable within an allelic series); in experiment [2], 12.5 upbm affinity estimate (log intensity, higher = more binding, comparable within an allelic series); in experiment [3], 12.9 upbm affinity estimate (log intensity, higher = more binding, comparable within an allelic series); in experiment [4] it was 12.4 upbm affinity estimate (log intensity, higher = more binding, comparable within an allelic series); in [5], 11.7 upbm affinity estimate (log intensity, higher = more binding, comparable within an allelic series); in experiment [6], 13.4 upbm affinity estimate (log intensity, higher = more binding, comparable within an allelic series). Moreover, the binding signal was 12.9 upbm affinity estimate (log intensity, higher = more binding, comparable within an allelic series) in experiment [7]; 10.6 upbm affinity estimate (log intensity, higher = more binding, comparable within an allelic series) in [8]; 12.6 upbm affinity estimate (log intensity, higher = more binding, comparable within an allelic series) in experiment [9]; 12.4 upbm affinity estimate (log intensity, higher = more binding, comparable within an allelic series) in experiment [10]; 12.6 upbm affinity estimate (log intensity, higher = more binding, comparable within an allelic series) in experiment [11].

Turning to ATAAGTGC, the binding signal was 13 upbm affinity estimate (log intensity, higher = more binding, comparable within an allelic series) in experiment [1]; 12.7 upbm affinity estimate (log intensity, higher = more binding, comparable within an allelic series) in experiment [2]; 13.1 upbm affinity estimate (log intensity, higher = more binding, comparable within an allelic series) in experiment [3]; 12.6 upbm affinity estimate (log intensity, higher = more binding, comparable within an allelic series) in [4]; 12.2 upbm affinity estimate (log intensity, higher = more binding, comparable within an allelic series) in [5]; 13.8 upbm affinity estimate (log intensity, higher = more binding, comparable within an allelic series) in experiment [6]. Further, the binding signal in [7] was 13.3 upbm affinity estimate (log intensity, higher = more binding, comparable within an allelic series); in experiment [8] it was 11.4 upbm affinity estimate (log intensity, higher = more binding, comparable within an allelic series); in experiment [9] it was 12.9 upbm affinity estimate (log intensity, higher = more binding, comparable within an allelic series); in experiment [10], 12.9 upbm affinity estimate (log intensity, higher = more binding, comparable within an allelic series); in [11], 13 upbm affinity estimate (log intensity, higher = more binding, comparable within an allelic series).

On to ACCACTTG, for which the binding signal was 12.8 upbm affinity estimate (log intensity, higher = more binding, comparable within an allelic series) in experiment [1]; 12.6 upbm affinity estimate (log intensity, higher = more binding, comparable within an allelic series) in experiment [2]; 13 upbm affinity estimate (log intensity, higher = more binding, comparable within an allelic series) in experiment [3]; 12.5 upbm affinity estimate (log intensity, higher = more binding, comparable within an allelic series) in [4]; 11.8 upbm affinity estimate (log intensity, higher = more binding, comparable within an allelic series) in experiment [5]; 13.5 upbm affinity estimate (log intensity, higher = more binding, comparable within an allelic series) in experiment [6]. Further, the binding signal in experiment [7] is 13.1 upbm affinity estimate (log intensity, higher = more binding, comparable within an allelic series); in [8] it was 10.7 upbm affinity estimate (log intensity, higher = more binding, comparable within an allelic series); in [9], 12.6 upbm affinity estimate (log intensity, higher = more binding, comparable within an allelic series); in experiment [10], 12.6 upbm affinity estimate (log intensity, higher = more binding, comparable within an allelic series); in experiment [11], 12.7 upbm affinity estimate (log intensity, higher = more binding, comparable within an allelic series).

As for AAGTGGAT, the binding signal is 12.5 upbm affinity estimate (log intensity, higher = more binding, comparable within an allelic series) in experiment [1]; 12.5 upbm affinity estimate (log intensity, higher = more binding, comparable within an allelic series) in [2]; 12.8 upbm affinity estimate (log intensity, higher = more binding, comparable within an allelic series) in experiment [3]; 12.3 upbm affinity estimate (log intensity, higher = more binding, comparable within an allelic series) in experiment [4]; 11.8 upbm affinity estimate (log intensity, higher = more binding, comparable within an allelic series) in experiment [5]; 13.3 upbm affinity estimate (log intensity, higher = more binding, comparable within an allelic series) in experiment [6]. The binding signal is 12.9 upbm affinity estimate (log intensity, higher = more binding, comparable within an allelic series) in [7]; 10.7 upbm affinity estimate (log intensity, higher = more binding, comparable within an allelic series) in experiment [8]; 12.8 upbm affinity estimate (log intensity, higher = more binding, comparable within an allelic series) in [9]; 12.5 upbm affinity estimate (log intensity, higher = more binding, comparable within an allelic series) in experiment [10]; 12.8 upbm affinity estimate (log intensity, higher = more binding, comparable within an allelic series) in experiment [11].

For the sequence CACTTAAC, the binding signal in experiment [1] was 12.8 upbm affinity estimate (log intensity, higher = more binding, comparable within an allelic series); in experiment [2] it was 12.5 upbm affinity estimate (log intensity, higher = more binding, comparable within an allelic series); in [3] it was 12.9 upbm affinity estimate (log intensity, higher = more binding, comparable within an allelic series); in [4], 12.4 upbm affinity estimate (log intensity, higher = more binding, comparable within an allelic series); in experiment [5], 11.8 upbm affinity estimate (log intensity, higher = more binding, comparable within an allelic series); in [6], 13.7 upbm affinity estimate (log intensity, higher = more binding, comparable within an allelic series). For the same sequence, the binding signal in experiment [7] is 13.1 upbm affinity estimate (log intensity, higher = more binding, comparable within an allelic series); in [8] it was 11.2 upbm affinity estimate (log intensity, higher = more binding, comparable within an allelic series); in experiment [9], 12.9 upbm affinity estimate (log intensity, higher = more binding, comparable within an allelic series); in experiment [10], 12.8 upbm affinity estimate (log intensity, higher = more binding, comparable within an allelic series); in [11], 12.9 upbm affinity estimate (log intensity, higher = more binding, comparable within an allelic series).

These data come from PMC11006913.
